TMEM16A act: TMEM16A chloride channel activators or potentiators, primary screen, cell-based, HTS. 340,000 compounds, 0.3% hits. B-score at 10 µM. HEK293 TMEM16A/YFP-H148Q/I152L, iodide quench fluorescence; hits give low values. AID 623877, 2012;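 active means fluorescence-ratio B-score plate-corrected deviation score at least 3 library SD below zero, with starting fluorescence score within 5 deviations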;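 further: channel opened by trigger with iodide after compound preincubation; score built on the fluorescence ratio of max minus min over baseline; more negative score means more quench and so TMEM16A activation or potentiation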
PKA-R1A act: activators of PKA-R1A holoenzyme, primary screen, biochemical, fluorescence polarization, Cy5-IP20, bovine R1A, mouse PKAc; activation, % at 11.4 µM; 340,000 compounds, 0.083% hits; PKA-R1A dissociation; scaled: DMSO 0%, 113 µM cGMP 100%; AID 504707, 2011;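 active means percent activation above the mean of all tested compounds plus 3 SD, cut at about 19% in these data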;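 further: higher means more PKAc released from R1A so a rise in polarization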
CHT inh: inhibitors of human choline transporter CHT; High affinity choline transporter 1 (Homo sapiens), Q9GZV3; CHT-expressing cells, membrane potential dye, choline response; hits give low values; B-score at 10 µM; 310,000 compounds, 0.86% hits;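 active means B-score over 3 SD under the library average, and starting fluorescence ratio not unusually high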;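 further: choline stimulus applied at its EC90 after an EC20 pre-addition; B-score computed on integrated fluorescence ratio after choline addition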
Target sequence (Q9GZV3 whole entry, looked up): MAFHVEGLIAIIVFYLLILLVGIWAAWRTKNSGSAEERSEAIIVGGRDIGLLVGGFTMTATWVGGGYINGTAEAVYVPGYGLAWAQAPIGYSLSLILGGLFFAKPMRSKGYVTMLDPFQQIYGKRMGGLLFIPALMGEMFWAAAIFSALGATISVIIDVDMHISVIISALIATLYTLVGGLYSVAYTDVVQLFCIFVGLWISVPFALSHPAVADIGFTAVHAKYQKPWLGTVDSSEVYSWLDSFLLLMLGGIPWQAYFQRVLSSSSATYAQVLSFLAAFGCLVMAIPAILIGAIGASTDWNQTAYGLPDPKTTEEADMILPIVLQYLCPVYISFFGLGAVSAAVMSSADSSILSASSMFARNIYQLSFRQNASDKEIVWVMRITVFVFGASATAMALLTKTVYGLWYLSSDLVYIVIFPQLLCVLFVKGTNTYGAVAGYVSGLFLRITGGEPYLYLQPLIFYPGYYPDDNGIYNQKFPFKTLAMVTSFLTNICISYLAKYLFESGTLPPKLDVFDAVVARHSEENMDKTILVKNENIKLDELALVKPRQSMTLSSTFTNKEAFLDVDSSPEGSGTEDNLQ
PKA-R2B activ: activators of PKA-R2B holoenzyme, primary screen, biochemical, fluorescence polarization, Cy5-IP20, human; cAMP-dependent protein kinase catalytic subunit beta (Homo sapiens) + cAMP-dependent …; PKA-R2B holoenzyme dissociation; R2B truncated from residue 108, S112A mutant; 0% DMSO only, 100% 113 µM cGMP; activation, % at 11.4 µM; 340,000 compounds, 0.079% hits; AID 504700, 2011;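 active means activation above a cutoff set at the mean over all compounds plus 3 SD, cut at about 18% in these data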;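 further: higher means more holoenzyme dissociation and a rise in polarization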
CHT PAM: CHT positive allosteric modulators, primary screen, cell-based, membrane potential dye, choline EC20 | High affinity choline transporter 1 (Homo sapiens), Q9GZV3 | CHT-expressing cells; hits give high values; LV-AA mutant CHT in HEK293 cells | B-score at 10 µM | 310,000 compounds, 0.49% hits | AID 488977, 2010;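 active means initial fluorescence not abnormally high and integrated response B-score, plate-corrected, over 3 SD above library mean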
TMEM16A inh: TMEM16A chloride channel inhibitors, primary screen, cell-based, HTS; Anoctamin-1 (Mus musculus), Q8BHY3; 310,000 compounds, 1.2% hits; AID 588511, 2011; normalized B-score (activity score, 25-100; higher = stronger inhibition) at 10 µM; HEK293 TMEM16A/YFP iodide influx fluorescence, ionomycin;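 active means ratio plate-corrected score three or more library SD toward inhibition, starting fluorescence score within five deviations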;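 further: score derived from kinetic fluorescence span divided by baseline fluorescence per well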
CHT activ conf: CHT activators, confirmation, cell-based, membrane potential dye, duplicate; shares compounds with CHT PAM; CHT-expressing cells, membrane potential dye fluorescence (FDSS); % of choline EC20–EC90 response window; HEK293 expressing CHT LV-AA mutant; choline added at its EC20; activation, % at 10 µM; 2,500 compounds, 91% hits; AID 504833, 2011;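 active means primary screen active, with duplicate mean activation above negative control mean plus 3 SD, cut at about 11% in these data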
HEK293 MP dye: membrane potential response in parental HEK293 cells, counter-screen for CHT activator project, cell-based, membrane potential dye; shares compounds with CHT PAM; membrane potential dye fluorescence (FDSS); measured after EC20 choline addition; ratio readout change at 10 µM, hits read low; 2,500 compounds, 62% hits;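 active means duplicate-averaged ratio beyond 3 SD from buffer wells, up or down, though filed actives are nearly all decreases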
Numbers stand for hits; - = inactive; . = no result given. Rows were chosen to be rich in hits. Some 2.5% of all compounds tested hit in one or more screens of this group.

SMILES | TMEM16A act | PKA-R1A act | CHT inh | PKA-R2B activ | CHT PAM | TMEM16A inh | CHT activ conf | HEK293 MP dye
COc1ccc(Cn2c(CCC(=O)Nc3ccccc3)nc3cccnc32)cc1 | - | - | - | - | - | - | . | .
Cc1ccc(S(=O)(=O)NCc2ccc(C(=O)N3CCN(c4ccccc4)CC3)cc2)cc1 | - | - | - | - | - | - | . | .
CC(C)CSc1nnc(N)s1 | - | - | - | - | - | - | . | .
COc1ccc2c3c(cccc13)C(=O)N(O)C2=O | - | - | - | - | - | - | 41 | -30
CN(C)CCNC(=O)c1onc(CSc2ccc(F)cc2)c1C(=O)NCCN(C)C | - | - | - | - | 6.7 | - | 17.5 | -20.5
Cc1ccc(C[n+]2cccc(-c3ccccc3)c2)c(C)c1 | - | - | - | - | 8.4 | - | 59 | -
C[C@@H]1CCCCCCCCC(=O)OCCN(C(=O)OC(C)(C)C)[C@H](C)CCCCCCCCC(=O)OCCN(C(=O)OC(C)(C)C)[C@H](C)CCCCCCCCC(=O)OCCN(C(=O)OC(C)(C)C)[C@H](C)CCCCCCCCC(=O)OCCN1C(=O)OC(C)(C)C | - | - | . | - | . | . | . | .
Cc1cc(C)n2nc(C(=O)Nc3cccnc3)nc2n1 | - | - | - | - | 8.7 | - | 47 | -48
Cc1ccc(S(=O)(=O)c2nc(-c3ccco3)oc2SC(C)C)cc1 | - | - | - | - | - | - | 15 | -
CC(=O)c1ccc(-n2cc(-c3ccc(C(C)(C)C)cc3)[n+]3c2SCCC3)cc1 | - | - | - | - | 7.01 | - | 24.5 | -44.6
O=C(Nc1ccncc1)Nc1ccccn1 | - | - | - | - | - | - | 50 | -45
Cc1cc(C)nc(SCc2cn3c(C)cccc3n2)n1 | - | . | - | . | 6.8 | - | 44 | -53
COc1ccc(-c2ccc(N)cn2)cn1 | - | - | . | - | . | . | . | .
N#C/C(=C\c1ccc(F)cc1F)S(=O)(=O)c1ccccn1 | - | - | - | - | - | - | . | .
CCOCCCNC(=S)Nc1ccc2nc(N3CCCC3)cc(C)c2c1 | - | - | - | - | - | - | 32 | -52
CC(C)(C)n1nnnc1C(c1ccc(C#N)cc1)N1CCCC2(CCCCC2)C1 (configuration not stated) | - | - | - | - | - | - | 51.5 | -
CCOc1ccc(/C=N/NC(=O)c2[nH]ncc2Br)c(O)c1 | - | - | - | - | - | - | . | .
CCCC[N+](CC#CCO)(CC#Cc1ccccc1)CCCC | - | - | - | - | 10.5 | - | 73.8 | -
CS(=O)(=O)Nc1cccc(C2=NN(S(=O)(=O)c3ccccc3)C(c3ccco3)C2)c1 (configuration not stated) | - | - | - | - | - | - | 25.6 | -
Cc1ccc(COn2c(-c3ccc(Cl)cc3)nc3ccc([N+](=O)[O-])cc32)cc1 | - | - | - | - | - | - | . | .
Cc1ccc(-n2nc(C)cc2Nc2ncc(Cl)cc2Cl)cc1 | - | - | - | - | - | - | . | .
O=[N+]([O-])c1cccc(-c2nc(-c3ccncc3)no2)c1 | - | - | - | - | 7.13 | - | 44.2 | -43.3
CC(C)(OC(=O)c1cccs1)c1cc2ccccc2c(=O)o1 | - | - | . | - | . | . | . | .
COc1ccc(NC(=O)N(C)C[C@H]2Oc3c(NS(=O)(=O)c4cccs4)cccc3C(=O)N([C@@H](C)CO)C[C@@H]2C)cc1 | - | - | . | - | . | . | . | .
O=C(Nc1nnc(SCc2ccc(F)cc2)s1)c1ccccn1 | - | - | . | - | . | . | . | .
SMILES | TMEM16A act | PKA-R1A act | CHT inh | PKA-R2B activ | CHT PAM | TMEM16A inh | CHT activ conf | HEK293 MP dye
CCCN(CC(=O)Nc1ccccc1C)C(=O)c1ccc(N2CCCCCC2)c([N+](=O)[O-])c1 | - | - | - | - | - | - | . | .
COC(=O)c1cc2c(ccn2-c2ccc(F)cc2)n1CC(C)C | - | - | - | - | - | 100 | 24.2 | -
Cc1cc(C)n2nc(C(=O)Nc3nccs3)nc2n1 | - | - | - | - | - | - | 54 | -27
O=C1CCC(=O)N1CCSC(=S)N1CCSCC1 | - | - | - | - | - | - | . | .
Cc1ccc(C(C)C)c(OCc2nn(CC(=O)c3ccc(OC(F)F)cc3)c3[n+]2CCCCC3)c1 | - | - | - | - | 9.8 | - | - | -
Cc1ccc(C(=O)NC(=S)NNC(=O)c2ccccc2)cc1 | - | - | - | - | - | - | . | .
O=C(COc1ccc([N+](=O)[O-])cc1)N(C1CCCCC1)C1CCS(=O)(=O)C1 (configuration not stated) | - | - | - | - | - | - | . | .
CCCC(CCC)C(=O)Nc1ccc2c(c1)N(C(=O)CN1CCN(C)CC1)c1ccccc1CC2 | - | - | - | - | 6.7 | - | 29 | -
NCCCC[C@H]1CNC(=O)C(=O)N1CCC12CC3CC(CC(C3)C1)C2 | - | - | - | - | - | - | . | .
COc1cc(-c2nc(CN(C)Cc3nnc(C)o3)c(C)o2)ccc1F | - | - | - | - | - | - | . | .
O=C1C2CC=C(Cl)CC2C(=O)N1CCC[n+]1cccc2ccccc21 (configuration not stated) | - | - | - | - | - | - | 50 | -25
CCC[n+]1c(C)sc2c(OC)ccc(OC)c21 | - | - | - | - | 11.9 | - | 47.1 | -
COc1ccc(CNc2nc3ccccc3n2CCN2CCCCC2)cc1 | - | - | - | - | - | - | 26 | -21
CSc1ccc(C(=O)C2CCCN(C(=O)CCn3cncn3)C2)cc1 (configuration not stated) | - | - | - | - | - | - | . | .
Cc1cc2c(n1-c1ccc(C(=O)O)cc1)CCCCC2 | . | . | - | . | - | - | . | .
COc1cccc(N(C(=O)Cn2nnc(-c3ccc(Cl)cc3)n2)C(C(=O)NCC2CCCO2)c2ccc(C)cc2)c1 (configuration not stated) | - | - | - | - | - | - | . | .
OCCNc1nc(N2CCN(Cc3ccccc3)CC2)nc2ccccc12 | - | - | - | - | - | - | 59.5 | -71.9
CCOC(=O)C1CCN(c2nc(C)nc3c2oc2ccccc23)CC1 | - | - | - | - | 8 | - | - | -
COCCNC(=O)c1c(N)n(/N=C/c2cccs2)c2nc3ccccc3nc12 | - | - | - | - | - | - | 28 | -
O=C(CC1C(=O)NCCN1Cc1cccc(F)c1F)NCCCC1CCCC1 (configuration not stated) | - | - | - | - | - | - | . | .
O=C(Nc1nnc(C2CC2)s1)c1cc(S(=O)(=O)N2CCN(c3ccccc3)CC2)ccc1Cl | - | - | - | - | - | - | . | .
